Measurements: the supplement of paper PMC11732987, “Enantioselective OTUD7B fragment discovery through chemoproteomics screening and high-throughput optimisation” (Communications Chemistry, 2025)

How the values were obtained:
Assay in all cases: log2 ratio of Biotin-Ahx-Ub-VS probe labelling (fragment/DMSO); higher = less target engagement (more negative = stronger competition), active = hit call of the paper (q ≤ 0.05, log2 ratio ≤ -1)
Details in all cases: compound concentration: 200 uM; treatment time: 3 h
USP34 = USP34 (UniProt Q70CQ2)
Sequence of USP34 (Q70CQ2 whole entry, the tested form may be a part): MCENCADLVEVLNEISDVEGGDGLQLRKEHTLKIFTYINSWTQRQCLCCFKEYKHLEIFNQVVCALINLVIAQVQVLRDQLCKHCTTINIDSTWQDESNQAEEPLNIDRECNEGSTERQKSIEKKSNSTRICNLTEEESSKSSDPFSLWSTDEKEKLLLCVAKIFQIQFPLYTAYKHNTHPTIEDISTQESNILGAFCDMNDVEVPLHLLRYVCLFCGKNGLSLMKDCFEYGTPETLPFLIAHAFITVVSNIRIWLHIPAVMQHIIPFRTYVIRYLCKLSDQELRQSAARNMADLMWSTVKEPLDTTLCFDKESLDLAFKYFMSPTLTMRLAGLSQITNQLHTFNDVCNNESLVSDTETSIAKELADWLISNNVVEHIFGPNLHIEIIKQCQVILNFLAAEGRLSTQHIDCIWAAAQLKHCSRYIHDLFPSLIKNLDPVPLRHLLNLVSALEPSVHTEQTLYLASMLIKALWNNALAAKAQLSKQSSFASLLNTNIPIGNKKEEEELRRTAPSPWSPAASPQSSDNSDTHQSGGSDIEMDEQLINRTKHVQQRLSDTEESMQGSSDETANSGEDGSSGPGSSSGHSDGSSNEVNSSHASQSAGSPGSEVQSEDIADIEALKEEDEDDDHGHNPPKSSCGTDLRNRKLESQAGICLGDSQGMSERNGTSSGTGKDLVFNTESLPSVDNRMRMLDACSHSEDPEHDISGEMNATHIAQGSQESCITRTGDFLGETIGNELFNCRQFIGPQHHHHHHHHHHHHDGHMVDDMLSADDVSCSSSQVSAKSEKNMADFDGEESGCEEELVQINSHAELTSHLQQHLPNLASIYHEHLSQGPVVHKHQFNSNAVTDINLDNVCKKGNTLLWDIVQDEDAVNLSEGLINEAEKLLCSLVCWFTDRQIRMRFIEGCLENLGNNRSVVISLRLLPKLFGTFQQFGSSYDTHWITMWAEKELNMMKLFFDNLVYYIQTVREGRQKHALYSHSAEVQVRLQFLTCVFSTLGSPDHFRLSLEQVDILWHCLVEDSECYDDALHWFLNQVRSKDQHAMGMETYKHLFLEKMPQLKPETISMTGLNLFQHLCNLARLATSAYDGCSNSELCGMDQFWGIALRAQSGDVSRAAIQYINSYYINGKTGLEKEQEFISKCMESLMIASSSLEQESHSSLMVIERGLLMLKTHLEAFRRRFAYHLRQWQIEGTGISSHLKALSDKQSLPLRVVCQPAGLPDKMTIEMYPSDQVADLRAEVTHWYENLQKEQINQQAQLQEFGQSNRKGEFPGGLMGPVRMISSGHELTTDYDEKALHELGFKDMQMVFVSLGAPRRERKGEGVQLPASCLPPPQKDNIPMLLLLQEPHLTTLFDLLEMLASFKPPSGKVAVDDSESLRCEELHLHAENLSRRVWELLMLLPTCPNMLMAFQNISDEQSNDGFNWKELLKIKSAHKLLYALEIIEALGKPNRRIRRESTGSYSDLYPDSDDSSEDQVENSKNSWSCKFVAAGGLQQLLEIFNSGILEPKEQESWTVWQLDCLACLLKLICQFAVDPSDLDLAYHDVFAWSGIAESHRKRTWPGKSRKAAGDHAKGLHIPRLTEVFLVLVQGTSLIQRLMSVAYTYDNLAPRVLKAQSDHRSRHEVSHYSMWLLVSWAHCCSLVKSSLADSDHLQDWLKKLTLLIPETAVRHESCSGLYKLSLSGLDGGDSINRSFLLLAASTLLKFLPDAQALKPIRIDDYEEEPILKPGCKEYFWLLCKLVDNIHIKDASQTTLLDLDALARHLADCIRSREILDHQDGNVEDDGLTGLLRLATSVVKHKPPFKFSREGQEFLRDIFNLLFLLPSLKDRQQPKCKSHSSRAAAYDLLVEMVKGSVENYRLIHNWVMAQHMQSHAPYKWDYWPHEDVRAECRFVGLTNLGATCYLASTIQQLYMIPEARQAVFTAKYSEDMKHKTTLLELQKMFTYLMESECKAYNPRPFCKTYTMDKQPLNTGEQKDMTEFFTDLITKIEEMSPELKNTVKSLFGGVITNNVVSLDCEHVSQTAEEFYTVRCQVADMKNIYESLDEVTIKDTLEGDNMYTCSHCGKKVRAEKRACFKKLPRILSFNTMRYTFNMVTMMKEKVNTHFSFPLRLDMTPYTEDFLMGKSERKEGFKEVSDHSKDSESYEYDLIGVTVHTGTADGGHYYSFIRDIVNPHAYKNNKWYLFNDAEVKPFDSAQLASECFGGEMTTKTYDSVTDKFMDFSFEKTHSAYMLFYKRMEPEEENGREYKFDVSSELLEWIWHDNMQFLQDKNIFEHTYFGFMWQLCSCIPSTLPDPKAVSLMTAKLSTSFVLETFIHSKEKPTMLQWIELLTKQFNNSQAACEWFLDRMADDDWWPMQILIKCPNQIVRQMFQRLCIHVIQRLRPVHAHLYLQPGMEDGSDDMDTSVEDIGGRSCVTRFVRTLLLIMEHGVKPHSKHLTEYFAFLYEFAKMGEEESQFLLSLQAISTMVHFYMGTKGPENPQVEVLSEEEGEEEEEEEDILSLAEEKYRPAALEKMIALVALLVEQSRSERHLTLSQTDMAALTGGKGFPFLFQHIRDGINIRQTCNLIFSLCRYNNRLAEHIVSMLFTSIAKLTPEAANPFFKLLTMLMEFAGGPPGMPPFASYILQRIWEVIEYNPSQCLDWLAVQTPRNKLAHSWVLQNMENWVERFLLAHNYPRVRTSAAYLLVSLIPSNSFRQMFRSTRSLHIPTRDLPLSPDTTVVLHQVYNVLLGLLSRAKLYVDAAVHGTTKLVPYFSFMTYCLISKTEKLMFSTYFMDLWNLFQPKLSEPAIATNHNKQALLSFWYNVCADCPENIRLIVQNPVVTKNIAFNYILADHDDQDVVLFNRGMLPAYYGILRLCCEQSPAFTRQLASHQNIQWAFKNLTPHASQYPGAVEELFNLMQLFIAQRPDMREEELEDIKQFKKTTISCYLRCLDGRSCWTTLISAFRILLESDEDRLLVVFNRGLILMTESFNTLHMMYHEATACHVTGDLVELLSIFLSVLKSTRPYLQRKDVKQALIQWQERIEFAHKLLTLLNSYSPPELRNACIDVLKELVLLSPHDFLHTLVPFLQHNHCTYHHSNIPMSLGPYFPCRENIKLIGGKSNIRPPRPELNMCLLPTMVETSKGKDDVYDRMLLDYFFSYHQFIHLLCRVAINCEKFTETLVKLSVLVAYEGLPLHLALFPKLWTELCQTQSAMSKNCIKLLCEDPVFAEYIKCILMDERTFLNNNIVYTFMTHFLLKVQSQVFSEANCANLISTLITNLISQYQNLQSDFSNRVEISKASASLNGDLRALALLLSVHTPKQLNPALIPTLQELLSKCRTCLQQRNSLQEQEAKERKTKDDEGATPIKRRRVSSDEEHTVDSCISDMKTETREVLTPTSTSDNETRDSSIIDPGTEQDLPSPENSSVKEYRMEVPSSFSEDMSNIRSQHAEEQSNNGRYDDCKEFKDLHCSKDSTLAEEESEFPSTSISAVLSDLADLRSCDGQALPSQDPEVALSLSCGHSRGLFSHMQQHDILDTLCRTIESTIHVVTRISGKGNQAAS
Outline: (§1)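 Global-median-normalised Spectronaut label-free quantities were compared by unpaired t-test, and values are average log2 ratios of fragment over vehicle. Only proteins with ≥2 unique peptides were used. HEK293T lysate (495 µg per sample) was treated in triplicate with fragment at 200 µM or vehicle for 3 h and then with Biotin-Ahx-Ub-VS at 0.5 µM final for 1 h. Labelled DUBs were then NeutrAvidin-enriched, digested with LysC and trypsin, and run by diaPASEF LC-MS/MS.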

USP36 = molecular target: T1, USP36 (UniProt Q9P275)
T1 sequence (whole entry): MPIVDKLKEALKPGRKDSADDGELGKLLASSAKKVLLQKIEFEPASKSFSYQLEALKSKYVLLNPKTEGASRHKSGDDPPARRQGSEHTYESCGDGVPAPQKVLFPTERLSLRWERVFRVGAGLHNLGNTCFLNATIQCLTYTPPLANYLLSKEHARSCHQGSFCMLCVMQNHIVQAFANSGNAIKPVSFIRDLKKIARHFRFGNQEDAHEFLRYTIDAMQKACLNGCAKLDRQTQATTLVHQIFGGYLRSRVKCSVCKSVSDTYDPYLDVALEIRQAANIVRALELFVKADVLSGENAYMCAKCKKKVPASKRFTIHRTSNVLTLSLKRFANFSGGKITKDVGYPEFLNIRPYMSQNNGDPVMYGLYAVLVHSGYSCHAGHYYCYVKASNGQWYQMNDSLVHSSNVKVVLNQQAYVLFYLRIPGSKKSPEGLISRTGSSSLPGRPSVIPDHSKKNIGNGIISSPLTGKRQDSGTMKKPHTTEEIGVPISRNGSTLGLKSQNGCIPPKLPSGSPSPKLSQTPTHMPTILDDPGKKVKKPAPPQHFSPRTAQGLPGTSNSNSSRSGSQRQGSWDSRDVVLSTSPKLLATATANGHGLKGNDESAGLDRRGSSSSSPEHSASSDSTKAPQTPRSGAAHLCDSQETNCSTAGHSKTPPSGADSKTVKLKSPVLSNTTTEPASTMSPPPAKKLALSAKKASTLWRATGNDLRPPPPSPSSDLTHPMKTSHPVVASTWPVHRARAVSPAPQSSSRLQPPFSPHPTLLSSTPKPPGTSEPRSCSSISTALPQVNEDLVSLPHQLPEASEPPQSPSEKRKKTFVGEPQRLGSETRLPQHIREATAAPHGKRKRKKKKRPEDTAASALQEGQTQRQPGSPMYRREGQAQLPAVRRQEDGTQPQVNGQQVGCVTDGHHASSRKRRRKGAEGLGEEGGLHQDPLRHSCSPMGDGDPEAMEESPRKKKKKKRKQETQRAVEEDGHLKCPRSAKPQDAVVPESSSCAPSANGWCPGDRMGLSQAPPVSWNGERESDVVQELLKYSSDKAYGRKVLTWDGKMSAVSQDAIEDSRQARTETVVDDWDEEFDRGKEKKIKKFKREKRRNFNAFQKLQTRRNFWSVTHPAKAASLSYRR
Outline: as §1

USP38 = molecular target: T2, USP38 (UniProt Q8NB14)
T2 sequence (whole entry): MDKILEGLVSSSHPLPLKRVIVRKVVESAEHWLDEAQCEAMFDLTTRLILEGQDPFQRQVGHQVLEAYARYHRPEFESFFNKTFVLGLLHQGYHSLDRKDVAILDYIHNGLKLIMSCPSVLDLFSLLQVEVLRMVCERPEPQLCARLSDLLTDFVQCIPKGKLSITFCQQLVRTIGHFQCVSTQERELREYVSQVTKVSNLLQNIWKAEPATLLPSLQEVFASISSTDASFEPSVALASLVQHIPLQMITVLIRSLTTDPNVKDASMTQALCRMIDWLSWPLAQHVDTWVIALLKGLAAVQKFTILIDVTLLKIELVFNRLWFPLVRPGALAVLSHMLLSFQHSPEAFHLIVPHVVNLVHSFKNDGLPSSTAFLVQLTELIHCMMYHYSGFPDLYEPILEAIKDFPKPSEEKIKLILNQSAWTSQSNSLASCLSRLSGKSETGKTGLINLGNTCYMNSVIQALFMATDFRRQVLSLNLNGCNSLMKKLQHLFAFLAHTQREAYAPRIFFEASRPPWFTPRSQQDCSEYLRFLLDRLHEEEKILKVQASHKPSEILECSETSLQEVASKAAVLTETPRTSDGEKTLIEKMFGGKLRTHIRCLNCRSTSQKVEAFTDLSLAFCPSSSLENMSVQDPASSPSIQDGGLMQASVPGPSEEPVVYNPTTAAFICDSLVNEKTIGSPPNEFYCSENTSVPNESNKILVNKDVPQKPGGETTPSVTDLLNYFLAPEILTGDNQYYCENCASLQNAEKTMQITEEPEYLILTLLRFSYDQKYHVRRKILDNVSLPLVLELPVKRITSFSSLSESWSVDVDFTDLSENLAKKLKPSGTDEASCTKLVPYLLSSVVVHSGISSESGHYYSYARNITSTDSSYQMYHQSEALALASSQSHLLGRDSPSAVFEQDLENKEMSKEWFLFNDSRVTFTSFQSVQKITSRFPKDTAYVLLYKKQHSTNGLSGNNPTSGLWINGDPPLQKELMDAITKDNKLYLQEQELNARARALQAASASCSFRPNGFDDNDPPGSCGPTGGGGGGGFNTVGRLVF
Outline: as §1

USP39 = molecular target: T3, USP39 (UniProt Q53GS9)
T3 sequence (whole entry): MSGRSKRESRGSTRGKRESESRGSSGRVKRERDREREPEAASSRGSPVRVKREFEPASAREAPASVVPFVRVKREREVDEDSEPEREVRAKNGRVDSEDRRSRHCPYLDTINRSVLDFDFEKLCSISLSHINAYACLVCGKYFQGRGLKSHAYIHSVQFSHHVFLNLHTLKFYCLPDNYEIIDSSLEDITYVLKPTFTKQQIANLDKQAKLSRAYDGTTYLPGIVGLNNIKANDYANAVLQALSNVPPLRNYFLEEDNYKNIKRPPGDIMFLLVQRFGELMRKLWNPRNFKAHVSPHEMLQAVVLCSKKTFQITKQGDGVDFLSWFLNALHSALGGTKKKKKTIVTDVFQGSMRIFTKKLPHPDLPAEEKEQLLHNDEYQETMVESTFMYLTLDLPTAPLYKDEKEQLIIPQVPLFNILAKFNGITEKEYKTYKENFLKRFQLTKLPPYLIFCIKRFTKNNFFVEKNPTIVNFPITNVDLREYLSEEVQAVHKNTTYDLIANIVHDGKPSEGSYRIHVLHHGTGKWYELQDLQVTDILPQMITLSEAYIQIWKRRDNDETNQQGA
Outline: as §1

USP4 = molecular target: T4, USP4 (UniProt Q13107)
T4 sequence (whole entry): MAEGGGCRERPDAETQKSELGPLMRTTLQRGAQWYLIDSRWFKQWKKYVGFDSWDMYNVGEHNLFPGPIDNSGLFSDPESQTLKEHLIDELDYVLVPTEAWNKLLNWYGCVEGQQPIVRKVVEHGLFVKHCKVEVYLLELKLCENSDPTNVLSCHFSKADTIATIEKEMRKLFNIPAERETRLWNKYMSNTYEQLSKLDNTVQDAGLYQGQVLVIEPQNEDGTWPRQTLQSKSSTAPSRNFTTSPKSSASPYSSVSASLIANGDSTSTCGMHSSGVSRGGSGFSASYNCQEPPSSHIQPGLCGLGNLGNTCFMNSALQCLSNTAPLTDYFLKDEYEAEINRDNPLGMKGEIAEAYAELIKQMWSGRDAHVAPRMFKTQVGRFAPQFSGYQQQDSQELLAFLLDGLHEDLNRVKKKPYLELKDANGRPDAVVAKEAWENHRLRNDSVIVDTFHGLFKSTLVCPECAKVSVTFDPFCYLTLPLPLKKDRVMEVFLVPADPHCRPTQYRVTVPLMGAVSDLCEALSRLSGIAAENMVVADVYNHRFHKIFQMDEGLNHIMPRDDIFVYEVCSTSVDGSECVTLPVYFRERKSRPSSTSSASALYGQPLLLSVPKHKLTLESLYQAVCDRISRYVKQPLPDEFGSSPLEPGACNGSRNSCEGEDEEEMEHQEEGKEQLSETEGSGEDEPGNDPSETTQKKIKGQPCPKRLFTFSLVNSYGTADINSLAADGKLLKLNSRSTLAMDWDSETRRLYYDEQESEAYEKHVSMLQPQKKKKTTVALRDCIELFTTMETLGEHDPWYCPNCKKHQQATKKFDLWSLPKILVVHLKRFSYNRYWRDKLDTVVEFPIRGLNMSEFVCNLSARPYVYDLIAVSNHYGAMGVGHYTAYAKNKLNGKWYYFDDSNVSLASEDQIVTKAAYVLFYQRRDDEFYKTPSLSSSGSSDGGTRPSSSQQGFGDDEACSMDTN
Outline: as §1

Measured: log2 ratio of Biotin-Ahx-Ub-VS probe labelling

Cc1nc(-c2cccc(NC(=O)CCl)c2)cs1
inactive: USP34 -0.392 | USP36 0.0209 | USP38 -0.179 | USP39 0.188 | USP4 -0.239
